Among the data in ChEMBL document CHEMBL2218924, “A broad activity screen in support of a chemogenomic map for kinase signalling research and drug discovery” (Biochem J, 2013) are residual activity values, retold here.

Structures are written as SMILES.

Test [1] has as its target Ribosomal protein S6 kinase alpha-1 (Homo sapiens) (UniProt Q15418). Conditions: at 1 µM.
The target is the same in test [2]. The settings on record: at 10 µM.
Test [3] addresses Ribosomal protein S6 kinase alpha-3 (Homo sapiens) (UniProt P51812). Conditions: at 1 µM.
The target is the same in test [4]. Conditions: at 10 µM.
In test [5] the target is Ribosomal protein S6 kinase alpha-2 (Homo sapiens) (UniProt Q15349). The settings on record: at 1 µM.
Chain of Ribosomal protein S6 kinase alpha-2 (Homo sapiens) (Q15349 whole entry): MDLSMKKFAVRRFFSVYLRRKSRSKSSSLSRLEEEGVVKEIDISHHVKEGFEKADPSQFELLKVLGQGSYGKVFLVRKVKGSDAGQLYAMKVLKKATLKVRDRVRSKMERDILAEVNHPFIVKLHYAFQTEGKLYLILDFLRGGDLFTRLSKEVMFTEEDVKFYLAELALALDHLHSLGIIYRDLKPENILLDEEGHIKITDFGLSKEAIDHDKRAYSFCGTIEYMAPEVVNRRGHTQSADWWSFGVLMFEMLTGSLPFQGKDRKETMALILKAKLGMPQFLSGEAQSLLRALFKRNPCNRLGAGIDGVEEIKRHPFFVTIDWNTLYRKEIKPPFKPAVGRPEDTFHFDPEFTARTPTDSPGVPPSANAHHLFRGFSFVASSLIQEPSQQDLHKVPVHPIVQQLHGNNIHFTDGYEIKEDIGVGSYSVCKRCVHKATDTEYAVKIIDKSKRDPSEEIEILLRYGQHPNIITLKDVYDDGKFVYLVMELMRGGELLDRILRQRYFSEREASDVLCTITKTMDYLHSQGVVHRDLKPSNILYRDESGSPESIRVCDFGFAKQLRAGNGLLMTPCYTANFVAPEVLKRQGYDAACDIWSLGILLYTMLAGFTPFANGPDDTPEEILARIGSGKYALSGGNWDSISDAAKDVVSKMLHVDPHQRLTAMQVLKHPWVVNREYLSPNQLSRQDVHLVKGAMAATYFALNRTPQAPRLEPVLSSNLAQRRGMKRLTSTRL
Test [6] shares this target. The settings on record: at 10 µM.
Test [7] has as its target Ribosomal protein S6 kinase alpha-6 (Homo sapiens) (UniProt Q9UK32). The settings on record: at 1 µM.
The target is the same in test [8]. Conditions: at 10 µM.
Test [9] addresses Mitogen-activated protein kinase 11 (Homo sapiens) (UniProt Q15759). Conditions: at 1 µM.
For test [10] the target is unchanged. Conditions: at 10 µM.
For test [11], the target named is T1, Mitogen-activated protein kinase 13 (Homo sapiens) (UniProt O15264).
T1 sequence (whole entry): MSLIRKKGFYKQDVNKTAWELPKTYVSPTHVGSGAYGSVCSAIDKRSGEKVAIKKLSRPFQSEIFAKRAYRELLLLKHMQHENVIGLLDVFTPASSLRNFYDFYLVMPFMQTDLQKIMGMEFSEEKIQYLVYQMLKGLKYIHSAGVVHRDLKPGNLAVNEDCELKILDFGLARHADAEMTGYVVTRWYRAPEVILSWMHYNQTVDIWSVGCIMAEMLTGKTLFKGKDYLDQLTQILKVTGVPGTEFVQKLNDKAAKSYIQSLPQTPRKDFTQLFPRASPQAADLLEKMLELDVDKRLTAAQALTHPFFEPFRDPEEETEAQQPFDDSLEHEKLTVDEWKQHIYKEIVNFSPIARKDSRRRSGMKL
The settings on record: at 10 µM.

Test [12] concerns the target T2, Serine/threonine-protein kinase Sgk1 (Homo sapiens) (UniProt O00141).
T2 sequence (whole entry): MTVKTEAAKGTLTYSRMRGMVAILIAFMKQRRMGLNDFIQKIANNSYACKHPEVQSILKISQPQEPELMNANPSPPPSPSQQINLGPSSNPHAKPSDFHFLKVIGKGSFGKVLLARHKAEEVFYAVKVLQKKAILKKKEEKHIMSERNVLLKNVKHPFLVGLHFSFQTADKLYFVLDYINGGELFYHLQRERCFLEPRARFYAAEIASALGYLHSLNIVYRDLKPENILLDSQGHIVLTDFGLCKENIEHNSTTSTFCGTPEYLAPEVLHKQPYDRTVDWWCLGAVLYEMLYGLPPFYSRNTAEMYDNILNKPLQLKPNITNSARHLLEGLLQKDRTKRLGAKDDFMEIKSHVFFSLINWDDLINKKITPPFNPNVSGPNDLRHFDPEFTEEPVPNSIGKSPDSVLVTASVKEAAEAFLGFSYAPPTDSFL
The settings on record: at 1 µM.

Test [13] has as its target T2, Serine/threonine-protein kinase Sgk1 (Homo sapiens). Conditions: at 10 µM.
For test [14], the target named is T3, Serine/threonine-protein kinase Sgk2 (Homo sapiens) (UniProt Q9HBY8).
T3 sequence (whole entry): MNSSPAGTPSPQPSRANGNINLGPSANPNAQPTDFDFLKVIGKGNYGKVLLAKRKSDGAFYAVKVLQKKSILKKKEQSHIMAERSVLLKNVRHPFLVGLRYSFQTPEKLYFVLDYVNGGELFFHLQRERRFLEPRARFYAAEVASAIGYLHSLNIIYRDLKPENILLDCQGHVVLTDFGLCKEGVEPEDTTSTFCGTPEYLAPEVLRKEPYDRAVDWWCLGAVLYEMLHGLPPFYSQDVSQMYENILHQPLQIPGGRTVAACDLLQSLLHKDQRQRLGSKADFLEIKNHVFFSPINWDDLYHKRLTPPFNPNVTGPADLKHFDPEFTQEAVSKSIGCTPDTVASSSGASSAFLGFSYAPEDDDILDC
The settings on record: at 10 µM.

Test [15] concerns the target T4, Serine/threonine-protein kinase Sgk3 (Homo sapiens) (UniProt Q96BR1).
T4 sequence (whole entry): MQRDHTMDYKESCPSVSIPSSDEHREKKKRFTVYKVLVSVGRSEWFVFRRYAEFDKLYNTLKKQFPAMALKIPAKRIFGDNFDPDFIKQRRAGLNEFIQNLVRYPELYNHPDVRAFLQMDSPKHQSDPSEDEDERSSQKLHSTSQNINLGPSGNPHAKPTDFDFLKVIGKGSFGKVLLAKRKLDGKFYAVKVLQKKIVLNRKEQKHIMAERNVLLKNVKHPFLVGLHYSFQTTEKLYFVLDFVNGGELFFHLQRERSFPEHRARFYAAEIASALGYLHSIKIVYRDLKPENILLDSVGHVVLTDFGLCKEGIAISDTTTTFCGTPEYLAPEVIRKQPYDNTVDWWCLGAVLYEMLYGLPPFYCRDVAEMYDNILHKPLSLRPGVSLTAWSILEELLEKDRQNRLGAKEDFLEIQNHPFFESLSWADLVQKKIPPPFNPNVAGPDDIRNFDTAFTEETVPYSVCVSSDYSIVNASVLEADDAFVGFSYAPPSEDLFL
The settings on record: at 10 µM.

Test [16] concerns the target Serine/threonine-protein kinase SIK1 (Homo sapiens) (UniProt P57059). Conditions: at 1 µM.
For test [17], the target named is Mitogen-activated protein kinase 14 (Homo sapiens) (UniProt Q16539). The settings on record: at 1 µM.
Chain of Mitogen-activated protein kinase 14 (Homo sapiens) (Q16539 whole entry): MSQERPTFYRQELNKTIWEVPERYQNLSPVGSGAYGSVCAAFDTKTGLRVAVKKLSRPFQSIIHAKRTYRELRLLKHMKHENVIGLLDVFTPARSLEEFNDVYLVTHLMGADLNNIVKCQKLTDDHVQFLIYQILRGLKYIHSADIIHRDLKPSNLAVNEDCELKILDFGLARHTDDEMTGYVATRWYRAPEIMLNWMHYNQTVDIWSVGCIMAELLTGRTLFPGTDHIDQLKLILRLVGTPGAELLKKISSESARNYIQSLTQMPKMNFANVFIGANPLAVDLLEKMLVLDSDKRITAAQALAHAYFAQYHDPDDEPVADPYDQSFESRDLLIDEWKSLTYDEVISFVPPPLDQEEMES
The target is the same in test [18]. Conditions: at 10 µM.
For test [19], the target named is T1, Mitogen-activated protein kinase 13 (Homo sapiens). Conditions: at 1 µM.
The target in test [20] is T3, Serine/threonine-protein kinase Sgk2 (Homo sapiens). Conditions: at 1 µM.

Chain of Ribosomal protein S6 kinase alpha-1 (Homo sapiens) (Q15418 whole entry): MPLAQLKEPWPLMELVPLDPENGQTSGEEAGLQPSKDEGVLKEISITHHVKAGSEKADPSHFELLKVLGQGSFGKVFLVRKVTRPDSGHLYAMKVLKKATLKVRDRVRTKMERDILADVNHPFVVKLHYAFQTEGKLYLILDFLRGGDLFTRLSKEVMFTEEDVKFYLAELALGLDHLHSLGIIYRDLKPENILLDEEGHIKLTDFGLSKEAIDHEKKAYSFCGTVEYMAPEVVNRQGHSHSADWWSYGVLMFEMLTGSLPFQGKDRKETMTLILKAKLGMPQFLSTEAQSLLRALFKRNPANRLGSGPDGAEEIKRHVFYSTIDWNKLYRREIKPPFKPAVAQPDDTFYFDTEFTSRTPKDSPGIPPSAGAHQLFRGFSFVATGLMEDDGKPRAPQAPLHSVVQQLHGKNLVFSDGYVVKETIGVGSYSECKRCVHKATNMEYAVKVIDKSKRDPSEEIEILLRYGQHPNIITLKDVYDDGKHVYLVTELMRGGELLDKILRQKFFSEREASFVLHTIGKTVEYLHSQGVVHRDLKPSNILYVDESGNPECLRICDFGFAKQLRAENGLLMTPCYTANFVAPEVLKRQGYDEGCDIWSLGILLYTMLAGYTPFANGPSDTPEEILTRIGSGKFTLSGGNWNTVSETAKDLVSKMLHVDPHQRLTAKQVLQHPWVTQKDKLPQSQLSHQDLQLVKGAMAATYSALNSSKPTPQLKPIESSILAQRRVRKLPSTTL
Chain of Serine/threonine-protein kinase SIK1 (Homo sapiens) (P57059 whole entry): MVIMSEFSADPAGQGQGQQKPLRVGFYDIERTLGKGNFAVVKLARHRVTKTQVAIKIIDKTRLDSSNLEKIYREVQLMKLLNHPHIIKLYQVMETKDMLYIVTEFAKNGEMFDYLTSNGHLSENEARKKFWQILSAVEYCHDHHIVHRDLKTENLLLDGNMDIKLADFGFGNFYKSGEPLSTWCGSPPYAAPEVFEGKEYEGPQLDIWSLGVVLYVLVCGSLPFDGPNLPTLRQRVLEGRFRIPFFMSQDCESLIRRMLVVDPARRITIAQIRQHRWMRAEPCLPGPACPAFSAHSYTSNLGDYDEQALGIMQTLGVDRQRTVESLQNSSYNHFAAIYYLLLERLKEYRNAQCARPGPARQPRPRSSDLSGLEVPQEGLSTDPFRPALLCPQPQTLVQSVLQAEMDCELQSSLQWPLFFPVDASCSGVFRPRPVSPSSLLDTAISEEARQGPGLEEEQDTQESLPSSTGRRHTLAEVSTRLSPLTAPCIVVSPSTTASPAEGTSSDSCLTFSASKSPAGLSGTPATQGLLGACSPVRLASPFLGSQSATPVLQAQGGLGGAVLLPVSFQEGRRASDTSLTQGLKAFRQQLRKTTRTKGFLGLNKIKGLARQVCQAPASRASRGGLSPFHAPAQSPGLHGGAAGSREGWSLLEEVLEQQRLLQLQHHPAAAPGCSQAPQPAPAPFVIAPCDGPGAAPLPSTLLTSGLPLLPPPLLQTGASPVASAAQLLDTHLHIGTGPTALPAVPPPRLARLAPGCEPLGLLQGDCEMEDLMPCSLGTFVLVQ
Chain of Ribosomal protein S6 kinase alpha-3 (Homo sapiens) (P51812 whole entry): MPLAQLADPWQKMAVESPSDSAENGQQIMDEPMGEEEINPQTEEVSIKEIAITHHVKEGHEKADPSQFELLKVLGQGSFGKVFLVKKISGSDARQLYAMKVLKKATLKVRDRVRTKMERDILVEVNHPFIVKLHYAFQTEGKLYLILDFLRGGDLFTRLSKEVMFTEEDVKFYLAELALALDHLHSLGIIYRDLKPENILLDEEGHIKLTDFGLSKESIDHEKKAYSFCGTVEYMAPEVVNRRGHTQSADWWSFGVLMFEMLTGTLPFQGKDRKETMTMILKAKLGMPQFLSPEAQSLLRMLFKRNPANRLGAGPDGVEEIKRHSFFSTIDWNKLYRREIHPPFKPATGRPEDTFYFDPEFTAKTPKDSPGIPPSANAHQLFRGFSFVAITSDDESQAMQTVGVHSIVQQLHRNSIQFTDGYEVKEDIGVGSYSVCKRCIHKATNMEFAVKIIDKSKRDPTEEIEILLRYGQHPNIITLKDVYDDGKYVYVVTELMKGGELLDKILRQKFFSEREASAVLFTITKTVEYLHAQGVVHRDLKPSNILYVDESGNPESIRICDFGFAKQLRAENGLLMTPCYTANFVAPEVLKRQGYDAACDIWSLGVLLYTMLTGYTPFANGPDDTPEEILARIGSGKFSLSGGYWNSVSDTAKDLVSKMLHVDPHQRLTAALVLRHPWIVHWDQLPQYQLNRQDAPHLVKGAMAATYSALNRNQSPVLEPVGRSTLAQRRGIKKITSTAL
Chain of Ribosomal protein S6 kinase alpha-6 (Homo sapiens) (Q9UK32 whole entry): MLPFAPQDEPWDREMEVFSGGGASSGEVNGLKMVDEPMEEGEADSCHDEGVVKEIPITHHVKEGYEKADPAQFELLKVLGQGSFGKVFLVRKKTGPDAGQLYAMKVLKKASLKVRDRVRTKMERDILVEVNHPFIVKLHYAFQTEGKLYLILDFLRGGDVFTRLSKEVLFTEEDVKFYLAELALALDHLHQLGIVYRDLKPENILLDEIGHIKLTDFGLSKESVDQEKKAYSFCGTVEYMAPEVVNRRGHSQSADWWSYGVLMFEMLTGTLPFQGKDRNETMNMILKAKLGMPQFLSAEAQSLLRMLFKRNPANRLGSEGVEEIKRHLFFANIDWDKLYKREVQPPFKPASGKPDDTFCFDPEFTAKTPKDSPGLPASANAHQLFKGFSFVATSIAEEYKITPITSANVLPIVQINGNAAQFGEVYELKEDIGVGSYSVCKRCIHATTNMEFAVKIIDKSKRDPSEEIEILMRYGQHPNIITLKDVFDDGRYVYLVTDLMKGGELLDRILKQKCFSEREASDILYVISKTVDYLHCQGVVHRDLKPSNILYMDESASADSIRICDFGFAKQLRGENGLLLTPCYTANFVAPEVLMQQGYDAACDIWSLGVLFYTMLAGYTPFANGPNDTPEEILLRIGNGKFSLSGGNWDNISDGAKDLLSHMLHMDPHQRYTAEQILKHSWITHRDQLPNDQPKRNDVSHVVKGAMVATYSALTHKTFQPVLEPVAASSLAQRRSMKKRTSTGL
Chain of Mitogen-activated protein kinase 11 (Homo sapiens) (Q15759 whole entry): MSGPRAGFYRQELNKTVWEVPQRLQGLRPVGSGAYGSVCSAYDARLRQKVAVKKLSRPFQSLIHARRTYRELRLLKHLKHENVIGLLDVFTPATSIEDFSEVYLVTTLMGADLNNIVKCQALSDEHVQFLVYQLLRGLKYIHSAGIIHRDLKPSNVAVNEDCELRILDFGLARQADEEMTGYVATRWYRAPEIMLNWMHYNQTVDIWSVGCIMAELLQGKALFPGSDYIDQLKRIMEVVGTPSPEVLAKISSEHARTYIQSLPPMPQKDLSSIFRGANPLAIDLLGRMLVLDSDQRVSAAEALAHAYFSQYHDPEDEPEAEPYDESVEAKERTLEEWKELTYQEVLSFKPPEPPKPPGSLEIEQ

As for `Nc1nc(Nc2ccc(S(N)(=O)=O)cc2)nn1C(=O)c1c(F)cccc1F`, the residual activity in [1] stood at 28%; in test [2] it was 8%; in test [3], 32%; in [4], 8%; in test [5] it was 19%; in [6], 4%. Also, the residual activity in [7] amounted to 27%; in [8] it was 2%; in test [9] it was 102%; in [10], 77%; in test [11] it was 31%; in [12], 124%. Also, the residual activity worked out at 75% in test [13], 49% in [14], 79% in test [15] and 50% in test [16].
On to `COc1cc2nccc(Oc3ccc(NC(=S)NC(=O)c4ccccc4C)cc3)c2cc1OC`, for which the residual activity in test [1] was found to be 96%; in [2], 81%; in test [3] it was 70%; in [4], 19%; in [7], 88%; in test [8], 123%. Also, the residual activity in test [17] stood at 82%; in test [18] it was 68%; in [9] it was 83%; in test [10], 87%; in test [19], 101%; in test [11], 87%. For the same compound, the residual activity is 99% in test [20], 79% in test [15] and 32% in test [16].
Consider `CC(C)(C)n1nc(Cc2cccc3ccccc23)c2c(N)ncnc21`, for which the residual activity in [1] is 107%; in [2] it was 65%; in test [3], 112%; in test [4] it was 80%; in [5] it was 99%; in test [6], 85%. In addition, the residual activity amounted to 113% in test [7]; 77% in [8]; 41% in [17]; 7% in test [18]; 64% in test [9]; 22% in test [10]. The residual activity turned out to be 101% in [19]; 95% in test [11]; 100% in test [12]; 127% in test [13]; 101% in [20]; 78% in test [14]. The values for the residual activity in test [15] and in test [16] were 105% and 72%, respectively.
On to `Nc1n[nH]c2nc3ccccc3nc12`, for which the residual activity was found to be 118% in test [1]; 87% in [2]; 65% in [3]; 54% in test [4]; 93% in [5]; 77% in test [6]. Further, the residual activity in test [7] came to 83%; in test [8], 71%; in test [17] it was 90%; in [18] it was 97%; in test [11], 98%; in test [20], 92%. Further, the residual activity in [14] came to 45%; in test [16] it was 118%.
Turning to `O=C(c1cc2cc(O)ccc2[nH]1)c1cc2cc(O)ccc2[nH]1`, the residual activity in test [1] was determined as 40%; in test [2], 9%; in test [3] it was 30%; in test [4], 4%; in [5], 13%; in [6] it was 2%. In addition, the residual activity worked out at 26% in [7]; 10% in [8]; 75% in [17]; 73% in [18]; 68% in [12]; 28% in test [13]. The residual activity is 62% in [20], 18% in test [14], 52% in [15] and 39% in test [16].
`COc1ccc(CNC(=O)Nc2ncc([N+](=O)[O-])s2)cc1`: the residual activity was 136% in test [1] and 109% in test [2].
On to `COc1cc2nccc(Oc3ccc(NC(=O)Nc4cc(C)on4)c(Cl)c3)c2cc1OC`, for which the residual activity in test [1] stood at 105%; in test [2] it was 77%; in [3], 60%; in test [4] it was 35%; in test [7] it was 99%; in [9] it was 19%. Moreover, the residual activity in test [11] amounted to 97%; in test [20], 103%; in test [14], 79%.
Take `O=C1NC(=O)C(c2c[nH]c3ccccc23)=C1c1c[nH]c2ccccc12`: the residual activity in test [1] worked out at 22%; in [2] it was 3%; in [3], 27%; in test [4], 3%; in [5] it was 5%; in test [6], 0%. For the same compound, the residual activity in [7] amounted to 9%; in [8] it was 1%; in test [17], 98%; in [18], 73%; in test [11], 99%; in [12] it was 76%. The residual activity in [13] was found to be 65%; in [20], 78%; in test [14] it was 29%; in [16], 81%.
